# Data from PubChem BioAssay.
# Results filed as inconclusive are left out. The source made the active and inactive calls.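 How the source made its calls, unless noted: active means normalized viability below 100% at a tested concentration; inactive means the rest.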
# Tests used:
# [1] = viability loss in pontine glioma line – cell-based, JHH-DIPG-1, MIPE4.0, CellTiter-Glo, qHTS, dose response (AID 1347062; cut-off not given, nearly all actives have AC50 up to about 27 µM;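 on AC50: cells exposed to compound for two days before readout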); details: JHH-DIPG-1 viability, CellTiter-Glo ATP luminescence
# [2] = viability loss in pontine glioma line – cell-based, SU-DIPG-IV, MIPE4.0, CellTiter-Glo, qHTS, dose response (AID 1347063; cut-off not given, nearly all actives have AC50 up to about 30 µM;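 further: compound exposure lasted 48 hours before the viability readout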); details: CellTiter-Glo ATP luminescence
# [3] = growth inhibition of DIPG cells – cell-based, MIPE4.0 library, CellTiter-Glo luminescence, qHTS (AID 1347066; cut-off not given, nearly all actives have AC50 up to about 30 µM;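 further: cells exposed to compound for 48 hours before readout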); details: SU-DIPG-VI viability, CellTiter-Glo ATP luminescence
# [4] = JHH-DIPG-1 glioma cell viability, MIPE5.0 library, CellTiter-Glo luminescence, qHTS (AID 1347067; cut-off not given, nearly all actives have AC50 up to about 26 µM;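 further: cells exposed to compound for 48 hours before readout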); details: JHH-DIPG-1 glioma viability, CellTiter-Glo ATP luminescence
# [5] = growth inhibition of DIPG cells – cell-based, MIPE5.0 library, qHTS (AID 1347068; cut-off not given, nearly all actives have IC50 up to about 30 µM;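 on IC50: cells exposed to compound for 48 hours before viability readout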); details: SU-DIPG-XXV viability
# [6] = viability loss with induced miR-34 in A549 – imaging, A549 dox-inducible miR-34, nuclei and caspase counts, primary screen (AID 1347080;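 active means compounds whose cell count with miR-34 switched on is under 0.7 times the count with it off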); details: A549 miR-34 inducible, Hoechst nuclei count, 48 h
# [7] = MELAS cybrid and Rieske KO viability enhancers – cell-based, MELAS cybrids, Rieske KO mouse fibroblasts, CellTiter-Glo, primary screen (AID 1508586;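 active means mean z-score across replicates of 1.96 or higher in either the MELAS or the Rieske mutant cell line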;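 further: z relative to plate mean and SD of compound and empty wells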); details: low glucose
# [8] = drug combination growth inhibition, ovarian cancer – cell-based, oncology-focused library, rucaparib conditional, profiling panel (AID 1508598); details: patient-derived ovarian cancer cells, CellTiter-Glo viability, 144 h, stronger effect = lower value
# [9] = viability loss in pontine glioma line – cell-based, SU-DIPG-XXV, MIPE5.0, CellTiter-Glo, qHTS, dose response (AID 1347065; cut-off not given, nearly all actives have AC50 up to about 26 µM;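 further: cells exposed to compound for 48 hours before ATP readout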); details: CellTiter-Glo ATP luminescence
compound,measurement,setting,value
CNC1[C@@H](O)C(O[C@@H]2C(O)C(O[C@H]3O[C@H]([C@@H](C)NC)CC[C@H]3N)[C@@H](N)C[C@H]2N)OC[C@]1(C)O (some centres undefined),outcome,[1],inactive
same,outcome,[2],inactive
same,outcome,[3],inactive
C[C@@H](Cc1cc2c(c(C(N)=O)c1)N(CCCO)CC2)NCCOc1ccccc1OCC(F)(F)F,outcome,[1],inactive
same,outcome,[2],inactive
same,outcome,[3],inactive
CCOc1cc(N2CCC(O)CC2)ccc1Nc1ncc2c(n1)N(C)c1ccccc1C(=O)N2C,AC50,[1],7.43 µM (active)
same,outcome,[3],inactive
same,AC50,[4],20.9 µM (active)
same,IC50,[5],18.6 µM (active)
same,fold change,"[6]; stronger effect = lower value, cell number ratio, induced over uninduced",0.886 (inactive)
same,fold change,[6]; measured here: relative caspase fold change +Dox/-Dox,0.548
same,cell count,"[6]; measured here: total cells with miR-34 induction, stronger effect = lower value",6240
same,cell count,[6]; measured here: total cells without miR-34 induction,7040
same,z-score,"[7]; MELAS cybrid survival, CellTiter-Glo 48 h, stronger effect = higher value",-0.56 (inactive)
same,z-score,"[7]; Rieske KO mouse fibroblast survival, CellTiter-Glo 72 h",-1.56
same,viability,"[8]; at 0.000305 µM, OCI-C5x cells, with rucaparib 10 µM, 100% = cells with rucaparib alone",123% (inactive)
same,viability,"[8]; at 0.000305 µM, OCI-C5x cells, without rucaparib",120% (inactive)
same,viability,"[8]; at 0.000305 µM, OCI-P5x cells, with rucaparib 20 µM, 100% = cells with rucaparib alone",94.3% (active)
same,viability,"[8]; at 0.000305 µM, OCI-P5x cells, without rucaparib",101% (inactive)
same,viability,"[8]; at 0.00122 µM, OCI-C5x cells, with rucaparib 10 µM, 100% = cells with rucaparib alone",122% (inactive)
same,viability,"[8]; at 0.00122 µM, OCI-C5x cells, without rucaparib",109% (inactive)
same,viability,"[8]; at 0.00122 µM, OCI-P5x cells, with rucaparib 20 µM, 100% = cells with rucaparib alone",99.4% (active)
same,viability,"[8]; at 0.00122 µM, OCI-P5x cells, without rucaparib",105% (inactive)
same,viability,"[8]; at 0.00488 µM, OCI-C5x cells, with rucaparib 10 µM, 100% = cells with rucaparib alone",119% (inactive)
same,viability,"[8]; at 0.00488 µM, OCI-C5x cells, without rucaparib",112% (inactive)
same,viability,"[8]; at 0.00488 µM, OCI-P5x cells, with rucaparib 20 µM, 100% = cells with rucaparib alone",91.8% (active)
same,viability,"[8]; at 0.00488 µM, OCI-P5x cells, without rucaparib",102% (inactive)
same,viability,"[8]; at 0.0195 µM, OCI-C5x cells, with rucaparib 10 µM, 100% = cells with rucaparib alone",124% (inactive)
same,viability,"[8]; at 0.0195 µM, OCI-C5x cells, without rucaparib",117% (inactive)
same,viability,"[8]; at 0.0195 µM, OCI-P5x cells, with rucaparib 20 µM, 100% = cells with rucaparib alone",94% (active)
same,viability,"[8]; at 0.0195 µM, OCI-P5x cells, without rucaparib",99.5% (active)
same,viability,"[8]; at 0.0781 µM, OCI-C5x cells, with rucaparib 10 µM, 100% = cells with rucaparib alone",131% (inactive)
same,viability,"[8]; at 0.0781 µM, OCI-C5x cells, without rucaparib",124% (inactive)
same,viability,"[8]; at 0.0781 µM, OCI-P5x cells, with rucaparib 20 µM, 100% = cells with rucaparib alone",96.6% (active)
same,viability,"[8]; at 0.0781 µM, OCI-P5x cells, without rucaparib",108% (inactive)
same,viability,"[8]; at 0.313 µM, OCI-C5x cells, with rucaparib 10 µM, 100% = cells with rucaparib alone",109% (inactive)
same,viability,"[8]; at 0.313 µM, OCI-C5x cells, without rucaparib",131% (inactive)
same,viability,"[8]; at 0.313 µM, OCI-P5x cells, with rucaparib 20 µM, 100% = cells with rucaparib alone",88.3% (active)
same,viability,"[8]; at 0.313 µM, OCI-P5x cells, without rucaparib",95.6% (active)
same,viability,"[8]; at 1.25 µM, OCI-C5x cells, with rucaparib 10 µM, 100% = cells with rucaparib alone",101% (inactive)
same,viability,"[8]; at 1.25 µM, OCI-C5x cells, without rucaparib",121% (inactive)
same,viability,"[8]; at 1.25 µM, OCI-P5x cells, with rucaparib 20 µM, 100% = cells with rucaparib alone",84.7% (active)
same,viability,"[8]; at 1.25 µM, OCI-P5x cells, without rucaparib",90.7% (active)
same,viability,"[8]; at 5 µM, OCI-C5x cells, with rucaparib 10 µM, 100% = cells with rucaparib alone",85.7% (active)
same,viability,"[8]; at 5 µM, OCI-C5x cells, without rucaparib",119% (inactive)
same,viability,"[8]; at 5 µM, OCI-P5x cells, with rucaparib 20 µM, 100% = cells with rucaparib alone",35.5% (active)
same,viability,"[8]; at 5 µM, OCI-P5x cells, without rucaparib",75.3% (active)
CC(=O)NC(C)c1ccc(Oc2ccc(OC(C)C)cc2)cc1 (centres undefined),outcome,[1],inactive
same,outcome,[3],inactive
CC(=O)NCCC(=O)N[C@@H](CCC(N)=O)C(=O)N[C@@H](CO)C(=O)N[C@@H](CCC(N)=O)C(=O)N[C@@H](CCC(N)=O)C(=O)N[C@H](C(=O)N[C@@H](Cc1ccccc1)C(=O)N[C@]1(C)CCCCCC/C=C\CCC[C@@](C)(C(=O)N[C@@H](CCC(N)=O)C(=O)N[C@@H](CC(N)=O)C(N)=O)NC(=O)[C@H](CC(C)C)NC(=O)[C@H](CC(C)C)NC(=O)[C@@H](CCCNC(=N)N)NC(=O)[C@H](Cc2c[nH]c3ccccc23)NC(=O)[C@H](CC(C)C)NC(=O)[C@H](CC(N)=O)NC1=O)[C@H](C)O,outcome,[1],inactive
same,outcome,[9],inactive
same,outcome,[4],inactive
same,outcome,[5],inactive
